Measured values as given in PubChem BioAssay AID1159580 (chemical genetic matrix, 2015).
Hit rate of the full screen: of about 5,500 compounds, about 2,000 (36%) were called active. Roughly 18% stayed inconclusive and do not appear here. Cut-off read from the data, not from the text of the source: active = normalized growth mostly below about 0.91 (no sharp cut-off); inconclusive = no clear call, values can overlap the other calls; inactive = mostly above about 0.92. This is one part of the list.

Test: chemical genetic growth profiling, strain panel (AID 1159580);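 note: tested at 20 µM; growth read once vehicle control cultures reached saturation at 30 °C; 1 = growth at the plate median or of vehicle wells; lower values mean less growth of the strain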
Settings: S. cerevisiae deletion strains, growth OD
[1] = locus YMR307W, strain GAS1, hits give low values
[2] = locus YPL055C, strain LGE1, hits give low values
[3] = locus YAL040C, strain CLN3, hits give low values
[4] = locus YCL061C, strain MRC1 (second series), hits give low values
[5] = locus YDR363W, strain ESC2, hits give low values
[6] = locus YER002W, strain NOP16, hits give low values
[7] = locus YMR263W, strain SAP30, hits give low values
[8] = locus YNL175C, strain NOP13, hits give low values
[9] = locus YNL197C, strain WHI3, hits give low values
[10] = locus YNL224C, strain SQS1, hits give low values
[11] = locus YNL322C, strain KRE1, hits give low values
[12] = locus YOR083W, strain WHI5 (second series), hits give low values

Measured: normalized growth

COc1ccccc1-c1cc(=O)c2cccc(OC)c2o1
active: locus YBR021W, strain FUR4, hits give low values 0.795 | locus YDL134C, strain PPH21, hits give low values 0.865 | locus YDL192W, strain arf1, hits give low values 0.867 | locus YDR318W, strain mcm21, hits give low values 0.915 | locus YDR502C, strain sam2, hits give low values 0.906 | locus YEL061C, strain CIN8, hits give low values 0.902 | locus YER167W, strain BCK2, hits give low values 0.899 | locus YGL086W, strain mad1, hits give low values 0.908 | locus YGL248W, strain PDE1, hits give low values 0.865 | locus YGR135W, strain pre9, hits give low values 0.869 | locus YGR229C, strain SMI1, hits give low values 0.617 | locus YGR252W, strain gcn5, hits give low values 0.714 | locus YHR030C, strain SLT2, hits give low values 0.753 | locus YHR129C, strain ARP1, hits give low values 0.882 | locus YIL066C, strain RNR3, hits give low values 0.814 | locus YJL095W, strain BCK1, hits give low values 0.562 | locus YKR001C, strain vps1, hits give low values 0.855 | locus YLR330W, strain CHS5, hits give low values 0.798 | locus YLR342W, strain FKS1 (second series), hits give low values 0.732 | locus YLR371W, strain rom2, hits give low values 0.839 | locus YLR418C, strain cdc73, hits give low values 0.642 | locus YMR223W, strain ubp8, hits give low values 0.886 | locus YNL233W, strain BNI4, hits give low values 0.795 | locus YNL307C, strain MCK1, hits give low values 0.758 | locus YOL147C, strain pex11, hits give low values 0.924 | locus YOR184W, strain ser1, hits give low values 0.758
inactive: locus YBR229C, strain ROT2, hits give low values 0.972 | locus YCL029C, strain bik1, hits give low values 0.987 | locus YDL035C, strain GPR1, hits give low values 0.894 | locus YDL074C, strain BRE1, hits give low values 0.824 | locus YDL101C, strain DUN1, hits give low values 0.909 | locus YDL185W, strain tfp1, hits give low values 0.986 | locus YDR101C, strain arx1, hits give low values 0.928 | locus YDR162C, strain NBP2, hits give low values 0.857 | locus YDR388W, hits give low values 0.97 | locus YER110C, hits give low values 1.01 | locus YER155C, strain BEM2, hits give low values 0.93 | locus YGL078C, strain dbp3, hits give low values 0.991 | locus YHR079C, strain IRE1 (second series), hits give low values 0.993 | locus YHR094C, strain hxt1, hits give low values 1 | locus YHR200W, strain rpn10, hits give low values 0.939 | locus YIL073C, strain SPO22, hits give low values 0.875 | locus YIL125W, strain kgd1, hits give low values 0.989 | locus YIR030C, strain dcg1, hits give low values 0.977 | locus YJL134W, strain LCB3, hits give low values 0.974 | locus YJL168C, strain set2, hits give low values 0.977 | locus YJL187C, strain SWE1 (second series), hits give low values 0.885 | locus YJR043C, strain POL32, hits give low values 0.864 | locus YKL009W, strain mrt4, hits give low values 0.978 | locus YKL068W, hits give low values 0.998 | locus YKL085W, strain MDH1 (second series), hits give low values 0.977 | locus YKL085W, strain MDH1, hits give low values 0.977 | locus YKL190W, strain CNB1, hits give low values 0.938 | locus YLR039C, strain RIC1, hits give low values 0.84 | locus YLR058C, strain SHM2, hits give low values 0.911 | locus YLR102C, strain apc9, hits give low values 1.01 | locus YLR262C, strain YPT6, hits give low values 0.855 | locus YLR268W, strain sec22, hits give low values 0.924 | locus YML016C, strain PPZ1, hits give low values 0.956 | locus YML032C, strain rad52, hits give low values 0.92 | locus YML124C, strain tub3, hits give low values 0.972 | locus YMR078C, strain ctf18, hits give low values 0.986 | [1] 0.843 | locus YNL067W, strain RPL9B, hits give low values 0.896 | locus YNL153C, strain GIM3, hits give low values 0.903 | locus YNL250W, strain rad50, hits give low values 0.997 | locus YNL271C, strain bni1, hits give low values 0.983 | locus YNL298W, strain CLA4, hits give low values 0.963 | locus YNR052C, strain pop2, hits give low values 0.964 | locus YOL012C, strain htz1 1.7 | locus YOR061W, strain CKA2, hits give low values 0.976 | locus YOR069W, strain VPS5, hits give low values 0.951 | locus YOR136W, strain idh2, hits give low values 0.992 | locus YOR144C, strain elg1, hits give low values 0.967 | locus YOR316C, strain cot1, hits give low values 0.991 | [2] 0.826 | locus YPR119W, strain clb2, hits give low values 1 | locus YPR141C, strain kar3, hits give low values 1 | locus YPR163C, strain tif3, hits give low values 0.924 | locus YPR167C, strain met16, hits give low values 0.964 | strain wtn01, hits give low values 0.918

O=c1cc(N2CCOCC2)oc2c(-c3ccccc3)cccc12
inactive: locus YAL013W, strain DEP1, hits give low values 1.03 | [3] 0.996 | [4] 1.01 | locus YDR150W, strain NUM1, hits give low values 0.992 | [5] 0.995 | [6] 1 | [7] 0.992 | [8] 0.996 | [9] 0.991 | [10] 0.999 | [11] 1.01 | [12] 0.986 | locus YPL241C, strain CIN2, hits give low values 0.998

COc1cccc(-c2cc(=O)c3ccccc3o2)c1N
inactive: [3] 0.905 | [4] 1 | [5] 1.04 | [6] 1.02 | locus YJR075W, strain HOC1, hits give low values 0.992 | [7] 0.997 | [1] 0.992 | [8] 0.922 | [9] 0.937 | [11] 1.01 | [2] 1.01
active: [10] 0.907 | [12] 0.807
